Reference: a collection of fitness landscapes (doi:10.1016/j.celrep.2020.107928)
The full ranking holds about 81,000 sequences; the median of “one-hybrid fitness for binding NBS DNA” is about -0.1, and the highest 2% start at about 0.36. This is one part of a sample in which the highest values are shown more often than they occur.

B1: Caulobacter ParB omega fusion; a variant is named by its letters at X, in order, B8GW30 (parent)
chain: MESVVVGEPGMSEGRRGLGRGLSALLGEVDAAPAQAPGEQLGGSREAPIEILQRNPDQPRRTFREEDLEDLSNSIREKGVLQPILVRPSPDTAGEYQIVAGERAWRAAQRAGLKTVPIMVRELDDLAVLEIGIIENVQRADLNVLEEALSYKVLMEKFERTQENIAQTIGKSXSHVANXMRLLXLPDEVQSYLVSGELTAXHARAIAAAADPVALAKQIIEGGLSVRETEALARKAPNLSAGKSKGGRPPRVKDTDTQALESDLSSVLGLDVSIDHRGSTGTLTITYATLEQLDDLCNRLTRGI

Variants of: B1
Assay: one-hybrid fitness for binding NBS DNA (the Noc-binding site; scaled: cognate 1, non-cognate 0); higher = stronger binding
Settings: with NBS DNA site
In short: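 Pre- and post-selection plasmids were Illumina-sequenced, three replicate libraries were pooled, and any variant with under 10 reads was removed. The libraries were Caulobacter ParB with four specificity codons randomised, selected in E. coli USO through a HIS3 reporter whose site is 19 bp from the promoter. Cells grew 48 hours at 37°C on M9 without histidine, with 0.1 mM IPTG and 5 mM 3-AT. Fitness is the log change in variant-to-wild-type read ratio, rescaled against cognate and non-cognate.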

Variant	one-hybrid fitness for binding NBS DNA
QSGV	≤ 0.2
QRGV	0.452
QPRV	≤ 0.2
QCRV	0.525
QTDV	≤ 0.2
QKDV	≤ 0.2
LALN	≤ 0.2
NRHK	≤ 0.2
IQAC	≤ 0.2
EASL	≤ 0.2
KDSS	≤ 0.2
WRLM	≤ 0.2
VHFW	≤ 0.2
QRHV	0.439
QCHV	0.214
QRDV	≤ 0.2
QRNV	0.453
QPHV	≤ 0.2
QCNV	≤ 0.2
QRRV	0.574
QHYV	≤ 0.2
QRYV	0.348
QHQV	≤ 0.2
QHRV	0.378
QREV	≤ 0.2
KSRF	≤ 0.2

Variant	one-hybrid fitness for binding NBS DNA
EDAY	≤ 0.2
VSIE	≤ 0.2
RVLI	≤ 0.2
FHTT	≤ 0.2
NSFQ	≤ 0.2
LEVT	≤ 0.2
QHST	0.446
QSST	0.424
QAST	0.395
QLST	0.413
QASD	≤ 0.2
QASN	≤ 0.2
QHSC	≤ 0.2
QLSH	≤ 0.2
QLSS	0.317
QHSQ	≤ 0.2
QGST	≤ 0.2
QSSN	≤ 0.2
TKRI	≤ 0.2
FEYS	≤ 0.2
SKTD	≤ 0.2
HPSA	≤ 0.2
RYAA	≤ 0.2
WFRC	≤ 0.2
AMMM	≤ 0.2
SFTI	≤ 0.2

Variant	one-hybrid fitness for binding NBS DNA
QPST	≤ 0.2
QCST	0.553
QIST	0.311
KDHS	≤ 0.2
QTKT	0.883
QTVT	0.517
DTKT	≤ 0.2
NTKT	≤ 0.2
IWTS	≤ 0.2
SWRY	≤ 0.2
VSWL	≤ 0.2
RKRC	0.4
RRWC	0.393
RRDC	0.318
RRYC	0.313
RKDC	≤ 0.2
MVEC	0.453
RSWC	≤ 0.2
RKYC	≤ 0.2
RCWC	≤ 0.2
MVES	≤ 0.2
RRRC	0.39
MVER	0.34
RQIE	≤ 0.2
ITGG	≤ 0.2
VFDW	≤ 0.2

Variant	one-hybrid fitness for binding NBS DNA
QNAP	≤ 0.2
SDVV	≤ 0.2
ANIL	≤ 0.2
GEAG	≤ 0.2
AWVG	≤ 0.2
LYSD	≤ 0.2
VKHG	≤ 0.2
FRVT	≤ 0.2
LRPY	≤ 0.2
RPRC	≤ 0.2
RCRC	0.391
RSRC	0.355
AGSH	≤ 0.2
ISGM	≤ 0.2
RNNP	≤ 0.2
RNIR	≤ 0.2
RNVR	≤ 0.2
RNRR	0.504
RNYR	≤ 0.2
RNKN	≤ 0.2
RNDS	≤ 0.2
RNKS	0.489
RNNS	0.388
RNVS	≤ 0.2
RNKR	0.535
RNKH	0.237

Variant	one-hybrid fitness for binding NBS DNA
GHAT	≤ 0.2
RHRC	0.295
IAAT	≤ 0.2
AKCT	≤ 0.2
RNDR	≤ 0.2
RNND	≤ 0.2
RNNR	0.381
TPFG	≤ 0.2
MWSR	≤ 0.2
HRYM	≤ 0.2
RRHC	0.363
RPVC	≤ 0.2
RRKC	0.375
RRLC	0.301
RRVC	0.414
RCVC	≤ 0.2
PACV	≤ 0.2
QHSI	≤ 0.2
QQQH	≤ 0.2
QQRH	0.645
QQYF	≤ 0.2
QQRL	0.329
QQRS	0.714
QQRD	0.286
QQQS	0.428
KQRS	0.224

Variant	one-hybrid fitness for binding NBS DNA
QQRF	0.387
QQFF	≤ 0.2
QQRP	0.312
QQQN	≤ 0.2
DWKY	≤ 0.2
RGQM	≤ 0.2
NLNF	≤ 0.2
VHRM	≤ 0.2
GFMT	≤ 0.2
YDNR	≤ 0.2
NHAS	≤ 0.2
GPQT	≤ 0.2
EHTR	≤ 0.2
QQSH	0.208
QQRN	0.466
QQHS	0.476
QQWF	≤ 0.2
QQWS	0.397
QQHN	≤ 0.2
QQYN	≤ 0.2
QQSN	≤ 0.2
QQSS	0.436
QQWG	≤ 0.2
QQDN	≤ 0.2
QQHD	≤ 0.2
